From PubChem BioAssay (Tox21)
Where “and” joins values, the source holds several entries; their conditions need not be identical. Equal entries are not always repeated. Inconclusive results are not listed. Entries that show only a call come without a potency. Some structures have more than one record in an assay (separate samples or runs), and their calls can disagree. Calls of active or inactive are those of the source. Calls follow the shape of the dose curve; as a rule, active = well fitted curve in the direction sought with a large enough effect in the repeat runs; inconclusive = weak or mixed curves; inactive = no such curve, though single readings can be large; an effect the other way counts as inactive or inconclusive.

What was measured:
[1] = biological target: Cytochrome P450 2D6 (Homo sapiens) (UniProt P10635); experiment: Cytochrome P450 Family 2 Subfamily D Member 6 (CYP2D6) small molecule antagonists: luciferase reporter qHTS assay (AID 1671196); also: nearly all actives have a fitted effect of over 50% in size
Chain of Cytochrome P450 2D6 (Homo sapiens) (P10635 whole entry, looked up): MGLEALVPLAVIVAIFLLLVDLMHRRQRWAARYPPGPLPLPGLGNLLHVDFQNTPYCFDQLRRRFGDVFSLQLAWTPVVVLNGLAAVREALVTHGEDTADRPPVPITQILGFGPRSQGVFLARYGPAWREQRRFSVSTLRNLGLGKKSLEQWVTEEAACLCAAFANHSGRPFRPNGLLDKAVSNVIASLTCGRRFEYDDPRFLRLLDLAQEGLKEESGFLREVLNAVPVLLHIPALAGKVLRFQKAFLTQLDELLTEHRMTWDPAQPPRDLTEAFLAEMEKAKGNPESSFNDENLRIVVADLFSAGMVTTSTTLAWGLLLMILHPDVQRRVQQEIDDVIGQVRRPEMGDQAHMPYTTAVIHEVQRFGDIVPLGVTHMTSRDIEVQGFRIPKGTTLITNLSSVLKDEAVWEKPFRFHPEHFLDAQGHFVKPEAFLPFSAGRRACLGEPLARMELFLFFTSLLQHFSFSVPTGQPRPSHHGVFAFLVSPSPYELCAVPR
Summary of the method: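 Luminescence (RLU), read 20 min after detection reagent, indicated CYP2D6 conversion of proluciferin to luciferin during a 1 h NADPH-dependent reaction at room temperature.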

[2] = biological target: Cytochrome P450 2C19 (Homo sapiens) (UniProt P33261); experiment: Cytochrome P450 Family 2 Subfamily C Member 19 (CYP2C19) small molecule antagonists: luciferase reporter qHTS assay (AID 1671197); also: nearly all actives have a fitted effect of over 65% in size
Chain of Cytochrome P450 2C19 (Homo sapiens) (P33261 whole entry, looked up): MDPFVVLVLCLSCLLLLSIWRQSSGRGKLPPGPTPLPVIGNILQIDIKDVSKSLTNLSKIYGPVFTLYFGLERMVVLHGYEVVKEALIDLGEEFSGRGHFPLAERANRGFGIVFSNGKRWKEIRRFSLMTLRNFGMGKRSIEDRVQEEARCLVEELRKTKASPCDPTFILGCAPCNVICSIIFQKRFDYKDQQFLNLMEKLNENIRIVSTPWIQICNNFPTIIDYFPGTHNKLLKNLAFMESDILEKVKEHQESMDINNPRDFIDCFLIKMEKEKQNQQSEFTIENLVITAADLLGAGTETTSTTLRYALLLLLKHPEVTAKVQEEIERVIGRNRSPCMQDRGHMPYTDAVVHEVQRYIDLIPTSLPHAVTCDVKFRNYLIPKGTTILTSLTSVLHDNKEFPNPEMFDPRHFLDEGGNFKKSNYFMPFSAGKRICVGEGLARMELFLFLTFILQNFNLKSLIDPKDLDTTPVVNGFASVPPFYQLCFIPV
Summary of the method: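 Quantitative high-throughput screen of the Tox21 library using CYP2C19 with proluciferin substrate. Reaction: NADPH regeneration, 37C, 1 h, after 10 min compound preincubation at room temperature. Readout: luminescence.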

[3] = biological target: Cytochrome P450 2C9 (Homo sapiens) (UniProt P11712); experiment: Cytochrome P450 Family 2 Subfamily C Member 9 (CYP2C9) small molecule antagonists: luciferase reporter qHTS assay (AID 1671198); also: nearly all actives have a fitted effect of over 50% in size
Chain of Cytochrome P450 2C9 (Homo sapiens) (P11712 whole entry, looked up): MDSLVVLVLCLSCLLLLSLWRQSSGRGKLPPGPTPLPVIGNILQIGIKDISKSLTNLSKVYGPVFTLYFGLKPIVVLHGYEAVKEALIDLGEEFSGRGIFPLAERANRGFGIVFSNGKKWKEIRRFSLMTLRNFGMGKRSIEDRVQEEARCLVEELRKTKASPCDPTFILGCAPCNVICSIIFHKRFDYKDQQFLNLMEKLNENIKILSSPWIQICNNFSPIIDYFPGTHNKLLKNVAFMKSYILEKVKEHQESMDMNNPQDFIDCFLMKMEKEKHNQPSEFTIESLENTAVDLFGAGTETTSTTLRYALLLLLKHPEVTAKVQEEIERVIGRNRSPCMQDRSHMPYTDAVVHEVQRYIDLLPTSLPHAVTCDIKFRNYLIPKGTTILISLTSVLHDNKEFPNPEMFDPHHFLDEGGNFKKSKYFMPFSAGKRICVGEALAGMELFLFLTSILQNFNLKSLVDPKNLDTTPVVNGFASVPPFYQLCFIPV
Summary of the method: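 P450-Glo proluciferin substrate with CYP2C9 enzyme; 10 min RT preincubation, then NADPH regeneration 1 h at 37C; luciferin detection reagent 20 min RT, luminescence in relative luminescence units.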

[4] = biological target: Cytochrome P450 1A2 (Homo sapiens) (UniProt P05177); experiment: Cytochrome P450 Family 1 Subfamily A Member 2 (CYP1A2) small molecule antagonists: luciferase reporter qHTS assay (AID 1671199); also: nearly all actives have a fitted effect of over 50% in size
Chain of Cytochrome P450 1A2 (Homo sapiens) (P05177 whole entry, looked up): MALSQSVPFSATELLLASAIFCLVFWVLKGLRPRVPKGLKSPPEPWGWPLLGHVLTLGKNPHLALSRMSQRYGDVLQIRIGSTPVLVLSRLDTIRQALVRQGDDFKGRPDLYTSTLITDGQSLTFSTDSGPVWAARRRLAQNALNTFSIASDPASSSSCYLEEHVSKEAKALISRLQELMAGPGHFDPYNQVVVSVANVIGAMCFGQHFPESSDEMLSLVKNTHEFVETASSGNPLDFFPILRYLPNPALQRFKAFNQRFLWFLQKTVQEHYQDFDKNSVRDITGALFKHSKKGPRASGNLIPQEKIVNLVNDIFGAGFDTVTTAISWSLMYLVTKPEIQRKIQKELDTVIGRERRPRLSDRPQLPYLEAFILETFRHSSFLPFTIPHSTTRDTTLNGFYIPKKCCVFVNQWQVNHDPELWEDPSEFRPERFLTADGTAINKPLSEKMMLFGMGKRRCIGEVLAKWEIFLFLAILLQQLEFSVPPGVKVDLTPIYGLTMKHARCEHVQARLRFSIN
Summary of the method: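 CYP1A2 turnover of a luminogenic substrate was quantified after 1 h with NADPH regeneration at room temperature. Furafylline served as positive control.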

[5] = biological target: Cytochrome P450 3A4 (Homo sapiens) (UniProt P08684); experiment: Cytochrome P450 Family 3 Subfamily A Member 4 (CYP3A4) small molecule antagonists: luciferase reporter qHTS assay (AID 1671201); also: nearly all actives have a fitted effect of over 50% in size
Chain of Cytochrome P450 3A4 (Homo sapiens) (P08684 whole entry, looked up): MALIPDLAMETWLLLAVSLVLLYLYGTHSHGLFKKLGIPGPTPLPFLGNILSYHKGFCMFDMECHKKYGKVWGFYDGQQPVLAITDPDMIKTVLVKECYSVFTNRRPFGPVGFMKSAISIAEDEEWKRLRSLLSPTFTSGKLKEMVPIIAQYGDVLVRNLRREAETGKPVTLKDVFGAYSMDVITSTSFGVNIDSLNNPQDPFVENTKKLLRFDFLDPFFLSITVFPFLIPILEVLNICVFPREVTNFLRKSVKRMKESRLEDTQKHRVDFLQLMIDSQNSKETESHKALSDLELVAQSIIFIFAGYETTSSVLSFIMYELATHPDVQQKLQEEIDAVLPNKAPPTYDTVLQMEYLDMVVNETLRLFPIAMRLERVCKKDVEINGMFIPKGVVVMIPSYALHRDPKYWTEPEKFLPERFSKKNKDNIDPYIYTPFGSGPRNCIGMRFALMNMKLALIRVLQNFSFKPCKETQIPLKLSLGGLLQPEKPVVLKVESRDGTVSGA
Summary of the method: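 Recombinant human CYP3A4 converts a proluciferin substrate to luciferin over 1 h at room temperature after NADPH regeneration solution is added (compound preincubated 10 min); detection reagent stops reaction, luminescence read 20 min later as relative units.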

[6] = biological target: Voltage-gated inwardly rectifying potassium channel KCNH2 (Homo sapiens) (UniProt Q12809); experiment: Human Ether-a-go-go-Related Gene (hERG) channel small molecule antagonists: fluorescence cell-based qHTS assay (AID 1671200); also: nearly all actives have a fitted effect of over 50% in size
Chain of Voltage-gated inwardly rectifying potassium channel KCNH2 (Homo sapiens) (Q12809 whole entry, looked up): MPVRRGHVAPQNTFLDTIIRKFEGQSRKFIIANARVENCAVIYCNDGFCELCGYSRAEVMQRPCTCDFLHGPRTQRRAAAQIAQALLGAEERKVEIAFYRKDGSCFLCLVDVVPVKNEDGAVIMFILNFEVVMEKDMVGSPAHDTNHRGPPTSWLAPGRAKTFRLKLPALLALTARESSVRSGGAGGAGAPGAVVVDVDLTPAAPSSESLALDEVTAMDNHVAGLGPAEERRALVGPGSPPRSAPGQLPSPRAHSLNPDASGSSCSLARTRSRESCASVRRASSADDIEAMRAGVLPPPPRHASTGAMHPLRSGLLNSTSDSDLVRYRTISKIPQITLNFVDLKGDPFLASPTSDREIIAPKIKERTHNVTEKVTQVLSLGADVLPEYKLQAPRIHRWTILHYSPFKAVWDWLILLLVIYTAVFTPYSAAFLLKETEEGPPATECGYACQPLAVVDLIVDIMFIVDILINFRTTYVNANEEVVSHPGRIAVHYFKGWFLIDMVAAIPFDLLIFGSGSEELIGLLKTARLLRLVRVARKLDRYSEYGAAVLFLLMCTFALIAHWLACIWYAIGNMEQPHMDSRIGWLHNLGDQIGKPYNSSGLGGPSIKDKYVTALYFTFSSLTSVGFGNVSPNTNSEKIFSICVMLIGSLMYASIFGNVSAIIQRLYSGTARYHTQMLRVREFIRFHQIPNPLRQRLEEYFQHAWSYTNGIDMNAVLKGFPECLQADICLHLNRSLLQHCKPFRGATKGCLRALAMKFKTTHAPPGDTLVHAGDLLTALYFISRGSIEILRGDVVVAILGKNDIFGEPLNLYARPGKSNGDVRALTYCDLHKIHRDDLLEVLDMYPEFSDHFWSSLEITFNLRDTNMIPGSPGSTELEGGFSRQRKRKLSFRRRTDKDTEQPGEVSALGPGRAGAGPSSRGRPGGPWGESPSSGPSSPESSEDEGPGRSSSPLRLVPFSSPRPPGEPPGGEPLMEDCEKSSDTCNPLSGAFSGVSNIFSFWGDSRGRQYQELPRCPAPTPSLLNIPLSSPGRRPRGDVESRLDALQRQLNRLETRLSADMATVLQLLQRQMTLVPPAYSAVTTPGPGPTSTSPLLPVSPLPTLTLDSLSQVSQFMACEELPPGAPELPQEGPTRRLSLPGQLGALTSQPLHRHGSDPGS
Summary of the method: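 Thallium flux as potassium surrogate: FluxOR II dye loaded 1 h at room temperature into hERG-expressing U2OS cells, then stimulus buffer added after 10 min. Kinetic 480 nm excitation/540 nm emission read, 2 min.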
Potency is read from the fitted curve at half-maximal effect.

Structure (SMILES) | Potency [1] | Potency [2] | Potency [3] | Potency [4] | Potency [5] | Potency [6]
O=C(/C=C/c1ccccc1)OCc1ccccc1 | inactive | 17.8 µM (active) and 9.77 µM (active) | 17.8 µM (active) and 13.8 µM (active) | 11.2 µM (active) and 6.92 µM (active) | inactive | –
CCCCOCCOCCO | inactive | inactive | inactive | inactive | inactive | inactive
COC(=O)CCC(=O)OC | inactive | inactive | inactive | – | inactive | inactive
O=S(=O)(O)c1ccc(O)cc1 | inactive | inactive | inactive | inactive | inactive | inactive
CC(C(=O)O)c1cccc(C(=O)c2ccccc2)c1 (stereo not drawn) | inactive | 39.9 µM (active) | 31.7 µM (active) and 30.9 µM (active) | inactive and 24.5 µM (active) | inactive | inactive
C[C@]12CC[C@H]3[C@@H](CCC4=CC(=O)CC[C@@]43C)[C@@H]1CC[C@@H]2C(=O)CO | inactive | 7.1 µM (active) and 8.71 µM (active) | 39.9 µM (active) and 27.5 µM (active) | – | inactive | inactive
Cc1ccc2c(n1)Oc1ccc(C(C)C(=O)OCC(=O)N(C)C)cc1C2 (stereo not drawn) | 38.9 µM (active) | 17.4 µM (active) | 21.9 µM (active) | inactive | inactive | inactive
CCOC(=O)C(C#N)=C(c1ccccc1)c1ccccc1 | inactive | 5.64 µM (active) and 4.9 µM (active) | 5.03 µM (active) and 4.9 µM (active) | 3.56 µM (active) and 1.62 µM (active) | inactive | inactive
O=C(OCc1ccccc1)c1ccccc1O | inactive | 5.6 µM (active) and 17.8 µM (active) | 35.6 µM (active) | 31.5 µM (active) and 28.3 µM (active) | inactive | inactive
COc1ccccc1/C=C/C=O | inactive | 39.9 µM (active) | inactive | 29 µM (active) and 25.2 µM (active) | inactive | inactive
C[C@]12CCC(=O)C=C1CC[C@@H]1[C@@H]2C(=O)C[C@@]2(C)[C@H]1CC[C@]2(O)C(=O)CO | inactive | 25.2 µM (active) | inactive | inactive | inactive | inactive
Nc1ccc(S(=O)(=O)Nc2cnc3ccccc3n2)cc1 | inactive | 39.9 µM (active) | 11.2 µM (active) and 15.5 µM (active) | – | inactive | inactive
CN(C)CCC=C1c2ccccc2CCc2ccccc21 | 2.52 µM (active) and 5.64 µM (active) and 5.49 µM (active) | 7.97 µM (active) and 31.7 µM (active) | inactive | inactive | inactive | –
CC(C)=CCCC(C)CCO (stereo not drawn) | inactive | inactive and 50.2 µM (active) | inactive | – | inactive and 39.9 µM (active) | inactive
O=C(O)c1ccccc1Nc1cccc(C(F)(F)F)c1 | inactive | inactive | 63.3 µM (active) | 35.6 µM (active) | inactive | inactive
c1ccc(Nc2ccccc2)cc1 | inactive | 4.48 µM (active) and 22.4 µM (active) | 35.6 µM (active) and 39.9 µM (active) | 35.6 µM (active) | 3.17 µM (active) and inactive | inactive
CC(C)OB(OC(C)C)OC(C)C | inactive | 40 µM (active) and inactive | inactive | inactive | inactive | inactive
C[Si](C)(C)O[Si](C)(C)C | inactive | inactive | inactive | inactive | inactive | inactive
CC(C)OC(=O)C(C)(C)Oc1ccc(C(=O)c2ccc(Cl)cc2)cc1 | inactive | 8.94 µM (active) and 5.49 µM (active) | 3.56 µM (active) and 1.74 µM (active) | 35.6 µM (active) | inactive | 27.5 µM (active) and 8.49 µM (active)
